From PubChem BioAssay (EPA / NIEHS)
Several values for one entry are separate records, joined by “and”; a condition that tells them apart may be missing. Equal values may be shown once. Where a structure was tested more than once in an assay, its records may differ in their call. Activity calls are given as the source filed them. How the source made its calls: active means hit-call score of the fitted dose curve at least 0.9, where 1 is the maximum; inactive means score below 0.9.

Assays:
[1] = read-out: Intercellular Adhesion Molecule 1 (ICAM1), ICAM1 (gene 3383); test: BSK_BE3C_ICAM1: BioMAP Diversity Plus: BE3C Assay for Intercellular Adhesion Molecule 1 (ICAM1) Biomarker Activity (AID 2284278); conditions: primary human bronchial epithelial cells;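 further: cell-surface ICAM-1 protein level quantified by ELISA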
Summary of the method: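 ICAM-1 quantified by ELISA and fitted against DMSO baseline, 24 h post-dosing in BE3C cultures of primary human lung bronchial epithelial cells. Cytotoxicity checked in parallel cultures by total protein SRB staining.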

[2] = read-out: Interferon-inducible T-cell alpha chemoattractant (ITAC), CXCL11 (gene 6373); test: BSK_BE3C_ITAC: BioMAP Diversity Plus: BE3C Assay for Interferon-inducible T-cell alpha chemoattractant (ITAC) Biomarker Activity (AID 2284279); conditions: primary human bronchial epithelial cells
Summary of the method: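 The assay measures I-TAC levels by ELISA in human primary bronchial epithelial cell cultures 24 hours after chemical treatment. Values reflect signal increase over the DMSO baseline.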

[3] = read-out: Interleukin-8 (IL8), CXCL8 (gene 3576); test: BSK_BE3C_IL8: BioMAP Diversity Plus: BE3C Assay for Interleukin-8 (IL8) Biomarker Activity (AID 2284280); conditions: primary human bronchial epithelial cells
Summary of the method: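 Measured at 24 h after treatment, IL-8 from human primary bronchial epithelial cells is determined by ELISA, and the response is modelled as increasing relative to DMSO negative control.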

[4] = read-out: Epidermal growth factor receptor (EGFR), EGFR (gene 1956); test: BSK_BE3C_EGFR: BioMAP Diversity Plus: BE3C Assay for Epidermal growth factor receptor (EGFR) Biomarker Activity (AID 2284281); conditions: primary human bronchial epithelial cells
Summary of the method: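 Measured 24 h after dosing in primary human bronchial epithelial cultures, EGFR was read by ELISA; gain of signal over DMSO control defined activity.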

[5] = read-out: KRT18 (gene 3875); test: BSK_BE3C_Keratin818: BioMAP Diversity Plus: BE3C Assay for Keratin 818 Biomarker Activity (AID 2284282); conditions: primary human bronchial epithelial cells
Summary of the method: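 ELISA readout of Keratin 8/18 in human primary bronchial epithelial cultures after 24 h chemical exposure, DMSO baseline. Parallel SRB staining (0.1%, TCA-fixed, 560 nm) served as cytotoxicity check.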

[6] = read-out: Matrix Metallopeptidase 9 (MMP9), MMP9 (gene 4318); test: BSK_BE3C_MMP9: BioMAP Diversity Plus: BE3C Assay for Matrix Metallopeptidase 9 (MMP9) Biomarker Activity (AID 2284283); conditions: primary human bronchial epithelial cells
Summary of the method: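 ELISA read-out of MMP-9 after 24 h compound exposure of human lung bronchial epithelial primary cells (BE3C). Fit in gain direction vs DMSO negative control; total protein by SRB in parallel cultures flagged overt cytotoxicity.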

[7] = read-out: Decorin, DCN (gene 1634); test: BSK_MyoF_Decorin: BioMAP Diversity Plus: MyoF Assay for Decorin Biomarker Activity (AID 2284265); conditions: primary human lung fibroblasts
Summary of the method: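 ELISA readout of decorin, 24 h post-dosing; primary human lung fibroblast (MyoF) culture; gain-of-signal fit vs DMSO baseline.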

[8] = BSK_MyoF_SRB: Viability Assessment in the BioMAP Diversity Plus: MyoF Assay (AID 2284267); conditions: primary human lung fibroblasts;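 further: total protein by SRB absorbance in parallel cultures as cytotoxicity measure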
Summary of the method: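 Cytotoxicity read-out: after 10% TCA fixation, parallel human lung fibroblast cultures were stained with 0.1% SRB at 24 h post-dosing and read at 560 nm; DMSO served as baseline.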

[9] = read-out: Matrix Metallopeptidase 1 (MMP1), MMP1 (gene 4312); test: BSK_MyoF_MMP1: BioMAP Diversity Plus: MyoF Assay for Matrix Metallopeptidase 1 (MMP1) Biomarker Activity (AID 2284268); conditions: primary human lung fibroblasts
Summary of the method: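 Cells: human lung fibroblasts. Exposure: 24 h chemical dosing. Detection: ELISA for MMP1. Analysis: upward fitting against DMSO negative control.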

[10] = read-out: TIMP metallopeptidase inhibitor 1 (TIMP1), TIMP1 (gene 7076); test: BSK_MyoF_TIMP1: BioMAP Diversity Plus: MyoF Assay for TIMP metallopeptidase inhibitor 1 (TIMP1) Biomarker Activity (AID 2284269); conditions: primary human lung fibroblasts
Summary of the method: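 TIMP-1 levels were determined by ELISA in human lung fibroblasts treated for 24 h. DMSO served as negative control and baseline for upward curve fitting.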

[11] = read-out: Interleukin-1 alpha (IL1a), IL1A (gene 3552); test: BSK_BF4T_IL1a: BioMAP Diversity Plus: BF4T Assay for Interleukin-1 alpha (IL1a) Biomarker Activity (AID 2284264); conditions: primary human bronchial epithelial cells with fibroblasts
Summary of the method: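 ELISA read-out of IL-1α from bronchial epithelial cell/dermal fibroblast co-cultures 24 h after compound addition. Increases scored against DMSO negative control. Cytotoxicity monitored by sulforhodamine B staining of parallel cultures.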

[12] = read-out: KRT18 (gene 3875); test: BSK_BF4T_Keratin818: BioMAP Diversity Plus: BF4T Assay for Keratin 818 Biomarker Activity (AID 2284266); conditions: primary human bronchial epithelial cells with fibroblasts
Summary of the method: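 Keratin 8/18 levels quantified by ELISA after 24 h chemical treatment of bronchial epithelial cell/dermal fibroblast co-cultures, fitted in positive direction relative to DMSO. Parallel SRB staining tracks overt cytotoxicity.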

[13] = read-out: Matrix Metallopeptidase 1 (MMP1), MMP1 (gene 4312); test: BSK_BF4T_MMP1: BioMAP Diversity Plus: BF4T Assay for Matrix Metallopeptidase 1 (MMP1) Biomarker Activity (AID 2284270); conditions: primary human bronchial epithelial cells with fibroblasts
Summary of the method: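 MMP-1 quantified by ELISA in primary human bronchial epithelial/dermal fibroblast co-cultures, 24 hours post-dosing, with DMSO as baseline; parallel sulforhodamine B staining (560 nm) tracks overt cytotoxicity.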

[14] = read-out: Matrix Metallopeptidase 3 (MMP3), MMP3 (gene 4314); test: BSK_BF4T_MMP3: BioMAP Diversity Plus: BF4T Assay for Matrix Metallopeptidase 3 (MMP3) Biomarker Activity (AID 2284271); conditions: primary human bronchial epithelial cells with fibroblasts
Summary of the method: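 MMP-3 level read by ELISA after 24 h chemical exposure of bronchial epithelial cell/dermal fibroblast co-cultures, fitted upward relative to DMSO. Parallel cultures stained with 0.1% SRB after TCA fixation gauge overt cytotoxicity.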

[15] = read-out: Tissue plasminogen activator (tPA), PLAT (gene 5327); test: BSK_BF4T_tPA: BioMAP Diversity Plus: BF4T Assay for Tissue plasminogen activator (tPA) Biomarker Activity (AID 2284272); conditions: primary human bronchial epithelial cells with fibroblasts
Summary of the method: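 tPA level quantified by ELISA at 24 h post-treatment in bronchial epithelial/dermal fibroblast co-cultures, gain of signal scored against DMSO baseline. Parallel cultures stained with 0.1% SRB (560 nm) to flag overt cytotoxicity.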

[16] = read-out: Plasminogen Activator Inhibitor-1 (PAI1), SERPINE1 (gene 5054); test: BSK_BF4T_PAI1: BioMAP Diversity Plus: BF4T Assay for Plasminogen Activator Inhibitor-1 (PAI1) Biomarker Activity (AID 2284273); conditions: primary human bronchial epithelial cells with fibroblasts
Summary of the method: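 PAI-1 levels quantified by ELISA 24 h post-dosing in bronchial epithelial cell plus dermal fibroblast cultures. Signal gain referenced to DMSO baseline. Sulforhodamine B total-protein staining of parallel wells checked cytotoxicity.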

[17] = BSK_BF4T_SRB: Viability Assessment in the BioMAP Diversity Plus: BF4T Assay (AID 2284274); conditions: primary human bronchial epithelial cells with fibroblasts
Summary of the method: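 Cytotoxicity measured as total protein: cells fixed with 10% TCA, stained with 0.1% SRB, read at 560 nm. Bronchial epithelial/dermal fibroblast co-culture, 24 h after dosing, with positive-direction fitting relative to DMSO.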

[18] = read-out: urokinase Plasminogen Activator (uPA), PLAU (gene 5328); test: BSK_BF4T_uPA: BioMAP Diversity Plus: BF4T Assay for urokinase Plasminogen Activator (uPA) Biomarker Activity (AID 2284275); conditions: primary human bronchial epithelial cells with fibroblasts
Summary of the method: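 uPA levels measured by ELISA at 24 hours in BF4T cultures (bronchial epithelial cells plus dermal fibroblasts) and compared with DMSO; cytotoxicity tracked in parallel cultures by sulforhodamine B staining.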

[19] = read-out: Matrix Metallopeptidase 9 (MMP9), MMP9 (gene 4318); test: BSK_BF4T_MMP9: BioMAP Diversity Plus: BF4T Assay for Matrix Metallopeptidase 9 (MMP9) Biomarker Activity (AID 2284276); conditions: primary human bronchial epithelial cells with fibroblasts
Summary of the method: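 MMP-9 levels were measured by ELISA after 24 h exposure of bronchial epithelial cell/dermal fibroblast co-cultures, with DMSO as baseline. Parallel cultures were stained with 0.1% SRB after TCA fixation, read at 560 nm, to flag overt cytotoxicity.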

[20] = read-out: Interleukin-8 (IL8), CXCL8 (gene 3576); test: BSK_IMphg_IL8: BioMAP Diversity Plus: IMphg Assay for Interleukin-8 (IL8) Biomarker Activity (AID 2284277); conditions: primary human endothelial cells with macrophages
Summary of the method: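 IL-8 levels were measured by ELISA 24 h after dosing in primary human venular endothelial cell–macrophage cultures, referenced to DMSO; parallel SRB staining monitored overt cytotoxicity.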

Measured: AC50

COP(=O)(CCC(=O)NCO)OC
inactive: [1] | [2] | [3] | [4] | [5] | [6]

C=CC(=O)OCC(CC)(COC(=O)C=C)COC(=O)C=C
active: [7] 3.09 µM | [8] 2.91 µM | [9] 3.88 µM | [10] 9.61 µM

Cc1c([N+](=O)[O-])cc2c(c1[N+](=O)[O-])C(C)(C)CC2(C)C
active: [9] 4.01 µM
inactive: [7] | [8] | [10]

Nc1ccc([N+](=O)[O-])cc1Cl
inactive: [7] | [8] | [9] | [10]

COP(N)(=S)OC
inactive: [7] | [8] | [9] | [10]

O=C(O)C(F)(F)OC(F)(F)C(F)(F)OC(F)(F)C(=O)O
inactive: [11] | [7] | [12] | [8] | [9] | [10] | [13] | [14] | [15] | [16] | [17] | [18] | [19] | [20] | [1] | [2] | [3] | [4] | [5] | [6]

CCOP(=S)(OCC)SCSc1ccc(Cl)cc1
active: [9] 30.1 µM
inactive: [7] | [8] | [10]

CC(Cl)CN(C)C (centres undefined)
inactive: [7] | [8] | [9] | [10]

O=S(=O)(F)C(F)(F)C(F)(F)C(F)(F)C(F)(F)C(F)(F)C(F)(F)C(F)(F)C(F)(F)F
inactive: [11] | [7] | [12] | [8] | [9] | [10] | [13] | [14] | [15] | [16] | [17] | [18] | [19] | [20] | [1] | [2] | [3] | [4] | [5] | [6]

CC(C)Nc1ccc(Nc2ccccc2)cc1
active: [8] 20 µM | [10] 20 µM
inactive: [7] | [9]

c1ccc2c(c1)sc1ccccc12
inactive: [7] | [8] | [9] | [10]

O=C(O)C(F)(OC(F)(F)C(F)(F)C(F)(F)F)C(F)(F)F (centres undefined)
active: [20] 5.95 µM | [6] 1.45 µM
inactive: [11] | [7] | [12] | [8] | [9] | [10] | [13] | [14] | [15] | [16] | [17] | [18] | [19] | [20] | [1] | [2] | [3] | [4] | [5] | [6]

CCOP(=S)(OCC)SCS(=O)(=O)CC
inactive: [7] | [8] | [9] | [10]

OCC(F)(F)OC(F)(F)C(F)(F)OC(F)(F)C(F)(F)OC(F)(F)F
active: [8] 21.9 µM and 21.6 µM | [9] 19.9 µM and 18.3 µM | [10] 22.3 µM and 27.8 µM | [16] 25.6 µM
inactive: [11] | [7] | [12] | [13] | [14] | [15] | [16] | [17] | [18] | [19] | [20] | [1] | [2] | [3] | [4] | [5] | [6]

C=CC(=O)OCC(F)(F)C(F)F
active: [8] 41.2 µM | [9] 44 µM | [10] 47.6 µM | [15] 30 µM and 29.3 µM
inactive: [11] | [7] | [12] | [8] | [9] | [10] | [13] | [14] | [16] | [17] | [18] | [19] | [20] | [1] | [2] | [3] | [4] | [5] | [6]

O=C(O)C=CC(F)(C(F)(F)F)C(F)(F)F
inactive: [11] | [7] | [12] | [8] | [9] | [10] | [13] | [14] | [15] | [16] | [17] | [18] | [19] | [20] | [1] | [2] | [3] | [4] | [5] | [6]

Cc1ccc2c(c1N)C(=O)c1ccccc1C2=O
inactive: [7] | [8] | [9] | [10]

N#Cc1c(-c2ccc(Cl)cc2)[nH]c(C(F)(F)F)c1Br
inactive: [7] | [9]
active: [8] 0.802 µM | [10] 20 µM

CCOP(=S)(NC(C)C)Oc1ccccc1C(=O)OC(C)C (centres undefined)
inactive: [7] | [8] | [9] | [10]

CCOP(=S)(S)OCC
inactive: [7] | [8] | [9] | [10]

O=C(O)C(F)(F)C(F)(F)C(=O)O
inactive: [11] | [7] | [12] | [8] | [9] | [10] | [13] | [14] | [15] | [16] | [17] | [18] | [19] | [20] | [1] | [2] | [3] | [4] | [5] | [6]
